Compounds without any hit were thinned out: in the full panel of roughly 79,000, 15% have a hit. Unmarked numbers belong to inactive results. The source made the active and inactive calls. No stated cut-off is given here; in the data, active means growth inhibition above about 70%; inactive means the rest.
Columns and labels:
[1] = NCI Yeast Anticancer Drug Screen. Data for the rad50 strain (AID 155);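 further: 0% = growth of vehicle-only cultures of the same strain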; conditions: S. cerevisiae rad50 strain growth inhibition; at 50.0 µM; stronger effect = higher value
Procedure, shortened: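 Cells are treated with compound, grown, and their growth is then scored against vehicle-only cultures of the same repair-deficient yeast strain.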

[2] = NCI Yeast Anticancer Drug Screen. Data for the mec2-1 strain (AID 157); conditions: S. cerevisiae mec2-1 strain, at 50.0 µM, stronger effect = higher value
Procedure, shortened: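 Growth inhibition is read against vehicle-treated controls after compound exposure of the mec2-1 yeast strain, which is defective in DNA damage repair or cell cycle control.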

[3] = NCI Yeast Anticancer Drug Screen. Data for the sgs1 mgt1 strain (AID 161);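 further: 0% = growth of cultures given vehicle only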; conditions: S. cerevisiae sgs1 mgt1 strain, at 50.0 µM, stronger effect = higher value
Procedure, shortened: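 Growth of a repair-deficient yeast mutant was monitored after compound treatment and expressed as inhibition relative to vehicle-treated cultures.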

[4] = NCI Yeast Anticancer Drug Screen. Data for the cln2 rad14 strain (AID 165);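 further: 0% = growth equal to vehicle treated cultures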; conditions: S. cerevisiae cln2 rad14 strain, at 50.0 µM, stronger effect = higher value
Procedure, shortened: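 Growth inhibition, relative to vehicle-treated controls, is the read-out. The test organism is a yeast strain with defined genetic alterations, cln2 rad14.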

[5] = NCI Yeast Anticancer Drug Screen. Data for the bub3 strain (AID 167); conditions: S. cerevisiae bub3 mutant strain, at 50.0 µM, stronger effect = higher value
Procedure, shortened: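 Part of a panel of yeast mutants defective in DNA damage repair or cell cycle regulation. Each strain is grown with compound, and inhibition is calculated relative to solvent-treated cultures.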

[6] = NCI Yeast Anticancer Drug Screen. Data for the mlh1 rad18 strain (AID 175); conditions: S. cerevisiae mlh1 rad18 strain growth inhibition; at 50.0 µM; stronger effect = higher value
Procedure, shortened: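 Cells of a genetically altered yeast strain, deficient in DNA damage repair, were treated with compound. Their growth was then compared with that of vehicle-treated cultures to give inhibition.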

| SMILES | growth inhibition [1] | growth inhibition [2] | growth inhibition [3] | growth inhibition [4] | growth inhibition [5] | growth inhibition [6] |
| --- | --- | --- | --- | --- | --- | --- |
| CC(C)CNC(=O)Cn1c2c(c3ccccc31)CCCC2 | -4.5% | -32.7% | 1.4% | 3.75% | -14.8% | -10.8% |
| CCCCOc1ccc(C(=O)C(C(c2ccccc2)N2CCOCC2)N2CCOCC2)cc1 (stereo unspecified) | -7.8% | -4.85% | -9.4% | -6.8% | -12.2% | 9.2% |
| CC(=O)OC(C)c1cc2c(s1)C(=O)c1scc(C(C)OC(C)=O)c1C2=O (stereo unspecified) | 90.8% (active) | 93.4% (active) | 92.5% (active) | 91.9% (active) | 91.7% (active) | 91.3% (active) |
| CC(=O)OC(c1ccc2c(c1)OCO2)C(C)(C)C (stereo unspecified) | 17% | 14.9% | -7.3% | -33.5% | 8.7% | 7.9% |
| O=C(SCc1ccccc1)C(O)c1ccccc1 (stereo unspecified) | 1.95% | 6.9% | 15.7% | -24.6% | 19.3% | 5.2% |
| Nc1ccc2c(c1)C(=O)CCCC2 | 1.55% | -8.95% | -2.15% | -10.1% | 1.25% | 14.1% |
| O=C1Cc2c(-c3ccccc3)cc(-c3ccccc3)nc2-c2ccccc2N1 | -4.2% | 39.2% | 39% | 25.7% | 29.2% | 41.2% |
| CCCCCCCCCCCCNc1ncnc2c1cnn2C | -9.1% | -14.4% | -1.25% | -47.2% | 23.9% | -25.2% |
| CCOC(=O)C1=C(NC(=O)C(c2ccccc2)c2ccccc2)OCC1 | 4.7% | 4.75% | 5.05% | -48.5% | -13.3% | 7.85% |
| COc1ccc(C2=NOC3COC4C=CC=CC4OCC23)cc1 (stereo unspecified) | -11.4% | -22.1% | -13.6% | -17.9% | -19.4% | -18.6% |
| CCOC(=O)NN(C(=O)OCC)C(C(=O)C1=CCCCC1)N(NC(=O)OCC)C(=O)OCC | -9.95% | -1.15% | 4.5% | 0.2% | 0.3% | -2.85% |
| O=C(NC(c1ccccc1)C(O)C(=O)OCc1ccc2c(c1)C(=O)c1ccccc1C2=O)c1ccccc1 (stereo unspecified) | 10.9% | 15.4% | -23.3% | -0.15% | -8.9% | 20.6% |
| O=C(CCN1CCCC1)c1ccccc1 | -25.1% | -15.1% | -11.4% | 5.45% | -10.6% | -11.1% |
| CC1(C2c3ccccc3CC2OC2CCCCO2)CO1 (stereo unspecified) | -8.35% | -10.6% | -9.5% | -10.2% | -5.75% | 2.35% |
| Cc1cccc(NC(=O)NC2CCC(CC3CCCCC3)CC2)c1 (stereo unspecified) | 16.7% | 5.8% | 7.2% | -9.6% | -1.55% | 7.65% |
| CCOC(=O)[C@]1(Br)CC[C@]1(Br)C(=O)OCC | 16.2% | -12.7% | -4.95% | 10% | -29.1% | -62.8% |
| CCOC(=O)C1=C(O)C(=O)c2ccoc2C1=O | -52.9% | -35.2% | -58% | -7.15% | -32.5% | -32% |
| C=CCc1ccc(OC(=O)Nc2ccc(S(=O)(=O)CC)cc2)c(OC)c1 | 1.65% | -12.8% | -26.4% | -19.9% | -14.2% | -10.3% |

| SMILES | growth inhibition [1] | growth inhibition [2] | growth inhibition [3] | growth inhibition [4] | growth inhibition [5] | growth inhibition [6] |
| --- | --- | --- | --- | --- | --- | --- |
| CC(=O)C(C)(C)Cc1cc(C(C)(C)CC=O)on1 | -2.25% | -0.8% | -12.4% | 5.35% | 29.1% | 4.95% |
| N#CNc1c2ccccc2nc2ccccc12 | -12.1% | 1.05% | -16.6% | 2.85% | 6.5% | -4.75% |
| C/C(=C1\SC(=S)N(C2OC(CO)C(O)C(O)C2O)C1=O)c1ccco1 (stereo unspecified) | -14% | -9.3% | -33.2% | -0.85% | -3.3% | -32.9% |
| Cc1ccc(S(=O)(=O)OCC2OC(CCCO)C/C([Si](C)(C)C)=C\CC2Cl)cc1 (stereo unspecified) | 48.8% | 19.9% | 38.2% | 31.6% | 34.5% | 19.4% |
| c1ccc(C2Nc3ccccc3C3OCCCC23)cc1 (stereo unspecified) | 2.35% | -4.3% | 9.8% | -9.4% | -20.6% | 1.7% |
| CC(C)c1nc2c([nH]1)c(=O)n(C)c(=O)n2C | 30.2% | 6.85% | 26.4% | 18% | 2.8% | 17.9% |
| COc1ccccc1NC(=O)C(=O)C1C(=O)Nc2ccccc2S1=O (stereo unspecified) | -14.3% | -21.1% | -44.6% | 2.45% | -41% | -45.5% |
| Cc1cc(C)nc(NS(=O)(=O)c2ccc(NC(=O)c3ccncc3)cc2)n1 | -7.75% | -17.1% | 3.05% | 9.55% | -8.25% | -17.1% |
| O=[N+]([O-])c1ccc(Cl)c(C=NC23CC4CC(CC(C4)C2)C3)c1 | -13.6% | -24.8% | -29% | -9.3% | -22.9% | -8.9% |
| CCC(C)c1cc(C(C)(C)C)cc(-n2nc3ccccc3n2)c1OS(=O)(=O)c1cccc(N)c1 (stereo unspecified) | -4.4% | -27.1% | -12.8% | 2.7% | -16.9% | -22% |
| COc1ccc(/C(=N\O)c2nccc3cc(OC)c(OC)cc23)cc1OC | 35.8% | 14.2% | 27.9% | 9% | -2.95% | 18.4% |
| COC(=O)c1cocc1C(=O)OC | -13.9% | -7.25% | -3.75% | -2.8% | -15.3% | -15.9% |
| OC1COC(O)(CN2CCOCC2)C(O)C1O (stereo unspecified) | 14.2% | 5.95% | 10.6% | 4.75% | 18.1% | 7.6% |
| CC1CN(C(=O)/C=C/C(=O)OC2CCCCC2)C(C)CN1C(=O)/C=C/C(=O)OC1CCCCC1 (stereo unspecified) | 0.2% | -3.15% | -7.9% | 1.7% | -4.45% | -27.2% |
| CNCC(=O)NC(CO)C(=O)NC(CO)C(=O)NC1C(C(N)=O)OC(n2ccc(N)nc2=O)C(O)C1O (stereo unspecified) | 13.3% | 10.3% | 8.75% | 38.5% | 23.9% | 24.3% |
| O=C1CCCCCCCCCCOCCCCO1 | -2.4% | 2.9% | 14.8% | 24.1% | 27.7% | -13.4% |
| O=S1(=O)CC(c2ccccc2)(c2ccccc2)Nc2ccccc21 | -6.55% | -14.8% | 0.45% | -5.65% | -11.3% | -18.1% |
| COc1ccc(C(=O)/C=C/C(C)=C/C=N/N(C)c2ccccc2)cc1 | 14% | 18.4% | -0.5% | -39.9% | 17.1% | 17.8% |

Reference: PubChem BioAssay (NCI)
